Experimental data as given in PubChem BioAssay AID2016 (NMMLSC, 2009).
The campaign covered roughly 330,000 compounds. About 1,700 (0.52%) were called active. This is one part of a sample in which actives are shown more often than they occur.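 Rule for the calls: active = GFP response versus DMSO above a set limit, roughly screen mean plus 3 SD (cut at about 180% in these data); inconclusive = fewer than 70 cells counted for a yeast strain; inactive = the rest.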

Test: TOR pathway GLN3 branch reporter MEP2-GFP changes – S. cerevisiae, multiplex flow cytometry, MLPCN library, primary screen (AID 2016);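 note: median GFP fluorescence of the barcode-gated MEP2-GFP cells per well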
Details: S. cerevisiae MEP2-GFP strain, 3 h, at 10 µM, hits give high values, 100% = DMSO control level

Structure (SMILES)	GFP response vs DMSO
CCOc1ncccc1C(=O)OCC(=O)NC1CC1	100% (inactive)
CCCCn1c(N)c(N(CC)C(=O)c2ccc(N(C)S(=O)(=O)c3ccc(C)cc3)cc2)c(=O)[nH]c1=O	98% (inactive)
O=C(c1ccncc1)c1ccc([N+](=O)[O-])cc1	90.2% (inactive)
CCN(Cc1cc2cc(C)ccc2[nH]c1=O)S(=O)(=O)c1ccccc1	97.6% (inactive)
CC12CCC(=O)N1C(C(=O)NCCN1C(=O)S/C(=C\c3ccccc3F)C1=O)CS2 (stereo unspecified)	107% (inactive)
Cc1ccccc1NC(=O)C1CCCN(C(=O)NCc2ccccc2)C1 (stereo unspecified)	105% (inactive)
CCCCN1C(=O)c2ccc(C(=O)Nc3ccc(S(=O)(=O)N(C)C)cc3)cc2C1=O	87.8% (inactive)
CCOc1ncccc1C(=O)OCc1cn2cc(Cl)ccc2n1	561% [may fluoresce violet] (active)
O=C(CCc1ccc(S(=O)(=O)N2CCOCC2)cc1)NN=C1CCCCCCC1	104% (inactive)
CCOC(=O)C1CCN(c2c(Nc3cc(C)cc(C)c3)c(=O)c2=O)CC1	115% (inactive)
Cc1cc(C)c(OCCN2CC(C)OC(C)C2)c(Br)c1 (stereo unspecified)	101% (inactive)
O=C(Nc1cccc2cccnc12)c1cccc(Cl)c1	567% [may fluoresce violet] (active)
CNC(=O)Nc1cc(C(C)(C)C)no1	107% (inactive)
CCN(CC)c1ccc([N+](=O)[O-])cc1C(=O)O	109% (inactive)
CC1CCN(S(=O)(=O)c2nnc(NC(=O)COc3ccccc3F)s2)CC1	98.5% (inactive)
O=C(Cc1ccccc1)NNS(=O)(=O)c1ccc([N+](=O)[O-])cc1	94.8% (inactive)
C#CCCOC(=O)N1C2=NC(C(=O)OC)=C(C(=O)OC)[C@@H]3N(C)c4ccc(OC)cc4[C@]23C[C@H]1C(=O)OC	89.3% (inactive)
Cc1ccc(CCNC(=O)c2ccc3nc4ccccc4c(=O)n3c2)cc1	112% (inactive)
COc1ccc(C(=O)NC2CC2)cc1OC1CCN(Cc2ccc(SC)cc2)CC1	112% (inactive)
COc1ccc2[nH]c(=O)c(C3c4cc(OC)c(OC)cc4CCN3C(=O)c3ccco3)cc2c1 (stereo unspecified)	105% (inactive)
CCOC(=O)N1CCN(C(=O)COc2ccc(Br)cc2)CC1	104% (inactive)
Cc1ccc(N(C(=O)CNC(=O)c2ccco2)C(C(=O)NC2CCCC2)c2ccncc2)cc1 (stereo unspecified)	359% [may fluoresce violet] (active)
C#CCOCCOCCOCCNc1nc(N2CCN(C(=O)C(Cc3ccc(O)cc3)n3cc(C(N)CC(C)C)nn3)CC2)nc(N2CCN(C(=O)C(Cc3ccc(O)cc3)n3cc(C(N)C(C)CC)nn3)CC2)n1 (stereo unspecified)	93.7% (inactive)

Structure (SMILES)	GFP response vs DMSO
O=c1c(-c2cccc(Cl)c2)c[nH]n1-c1ccccc1	193% [may fluoresce violet] (active)
O=[N+]([O-])c1cccc(/C=N/Nc2ncc(Br)cn2)c1	239% (active)
CCOc1cc(N2CCOCC2)c(OCC)cc1NC(=O)c1ccc(C)s1	94.6% (inactive)
CCOCCn1c(C(C)C)nc2ccccc21	94.3% (inactive)
CCOc1ccc(CCNC(=O)C(CC)n2nc(C)n3c(cc4sccc43)c2=O)cc1OCC (stereo unspecified)	105% (inactive)
COc1ccc2sc(-c3ccc(N(C)C)cc3)c(C#CCO)c2c1	180% [may fluoresce violet] (active)
Cc1cccc(Nc2nc3c(S(=O)(=O)c4ccccc4)nnn3c3ccccc23)c1C	1130% [may fluoresce green] (active)
CC[n+]1cc(C)ccc1/C=C/c1ccc(N(C)C)cc1	180% (active)
COc1c(C)c2c(c(O)c1C/C=C(\C)CCC(=O)O)C(=O)OC2	297% [may fluoresce violet] (active)
CC(=O)Nc1ccc(Nc2nc3c(S(=O)(=O)c4ccc(C)c(C)c4)nnn3c3ccccc23)cc1	103% (inactive)
O=C(NCC1CCCO1)/C(=C\c1ccco1)NC(=O)c1ccccc1 (stereo unspecified)	102% (inactive)
COc1cc(C)c(Cl)cc1S(=O)(=O)n1ccnc1	92% (inactive)
Cc1ccc(SCC2=NNC(=O)C2)cc1	249% [may fluoresce violet] (active)
O=c1c2ccccc2nc(N/N=C/c2ccccc2)n1O	95.1% (inactive)
CCC1(C)Cc2c(sc3[nH]c(=S)n(Cc4ccccc4)c(=O)c23)CO1 (stereo unspecified)	234% [may fluoresce violet] (active)
COc1ccc(NC(=O)CSc2nncc(=O)n2N)cc1OC	104% (inactive)
COc1ccc(CN2CCn3ncc(C(=O)Nc4ccc(Cl)cc4Cl)c3C2=O)cc1	107% (inactive)
COc1ccc(CNC(=O)CCN2C(=O)c3ccccc3C2=O)cc1	96.1% (inactive)
Cc1cc(NS(=O)(=O)c2ccc(NC(=O)c3cccc(OC(F)F)c3)cc2)nc(C)n1	92% (inactive)
Cc1ccc(C2(C)NC(=O)N(CC(=O)N3CC(=O)Nc4ccccc43)C2=O)cc1 (stereo unspecified)	95% (inactive)
COC(=O)C(C)n1cnc2c(nnn2-c2ccc(F)cc2)c1=O (stereo unspecified)	95.3% (inactive)
C=CCNC(=O)C12CC3CC(C1)CC(C(=O)NCC=C)(C3)C2	106% (inactive)
CN(C)S(=O)(=O)c1cc(C(=O)Nc2ccn(C)n2)c(Cl)cc1Cl	7710% [may fluoresce green] (active)

Structure (SMILES)	GFP response vs DMSO
O=C(Nc1ccccc1)c1ccc2nsnc2c1	100% (inactive)
Clc1ccc(CN2CCCCCC2)cc1Cl	111% (inactive)
O=C(Cn1ncc(N2CCCC2)c(Br)c1=O)c1ccc(Cl)cc1	98.2% (inactive)
CCOc1ccc(CN(C)C(=O)c2ccc(=O)[nH]c2)cc1	104% (inactive)
CC(=O)OC(C(=O)NCCc1ccccc1)c1cccnc1 (stereo unspecified)	234% [may fluoresce violet] (active)
COc1cc(Cl)c(C)cc1NC(=O)CSc1nnc(CN2CCCC2)o1	105% (inactive)
CCOc1cc2[nH]c(=O)n(CCC(=O)NCc3ccc(OC)cc3)c(=O)c2cc1OCC	223% [may fluoresce violet] (active)
COc1ccccc1Nc1nnc(SC(C)C(=O)NC2CC2)s1 (stereo unspecified)	100% (inactive)
OCC[C@H]1C[C@@H](O)[C@H](O)[C@]2(OCCCc3ccccc32)O1	96.7% (inactive)
O=C(CSc1n[nH]c(=O)n1-c1ccccc1)Nc1ccccc1C(F)(F)F	109% (inactive)
COC(=O)C[n+]1cccc2ccccc21	221% (active)
Cc1cc(C)c(C(N)=O)c(Cl)n1	104% (inactive)
CCn1c(C)nc2c1C(=O)c1ccccc1C2=O	93.7% (inactive)
CCCCNC(=O)C1(O)c2ccccc2NC(=O)N1c1ccc(Cl)cc1 (stereo unspecified)	108% (inactive)
O=C(NNS(=O)(=O)Cc1ccccc1)c1ccc([N+](=O)[O-])cc1	796% [may fluoresce violet] (active)
COCCOC(=O)C1=C(C)NC(=O)NC1c1cc2c(cc1Br)OCO2 (stereo unspecified)	95.2% (inactive)
CCOC(=O)C(C)n1cnc2c(nnn2-c2ccc(F)cc2)c1=O (stereo unspecified)	98.2% (inactive)
COc1ccc(/C=N/Nc2ncnc3sc4c(c23)CCCC4)cc1O	106% (inactive)
Cc1cc(OCC(=O)Nc2c(C)n(C)n(-c3ccccc3)c2=O)ccc1[N+](=O)[O-]	112% (inactive)
Brc1ccccc1C1Nc2cccc3cccc(c23)N1	104% (inactive)
Cc1ccc(-n2cc3ccc([N+](=O)[O-])cc3n2)cc1	98.2% (inactive)
CCOCCn1c(-c2ccccc2)nc2ccccc21	236% [may fluoresce violet] (active)
Cc1ccc(-c2csc(NC(=O)Cn3[nH]c(=O)c4ccccc4c3=O)n2)cc1	102% (inactive)

Structure (SMILES)	GFP response vs DMSO
O=C(CN1C(=O)c2cccnc2Oc2ccc(Cl)cc21)Nc1ccc(F)cc1	105% (inactive)
Cc1ccc(C(=O)N/C(=C\c2ccco2)C(=O)N2CCSCC2)cc1C	109% (inactive)
COCCn1c(C)cc(C(=O)CSc2nnc(C3CC3)n2C2CC2)c1C	101% (inactive)
Cc1ccc(F)c(NC(=O)CCOc2ccccc2C)c1	96.5% (inactive)
Cc1oc(-c2ccccc2F)nc1CS(=O)CC(=O)NCCN1CCCCC1C (stereo unspecified)	103% (inactive)
CN(C)C(=O)c1cccn(Cc2cccc(C(F)(F)F)c2)c1=O	97.2% (inactive)
CCOC(=O)c1c(NC(=O)CSc2nnc(CN3CCOCC3)n2C)sc2c1CCCC2	99.8% (inactive)
Cc1cc(C)cc(NC(=O)COc2coc(CN3CCN(c4ccccc4)CC3)cc2=O)c1	105% (inactive)
COc1cc(C(=O)Nn2c(O)c(C3=c4ccccc4=NC3=O)sc2=S)ccc1O	96.1% (inactive)
Cc1ccc2c(c1)N(CC(=O)NCCc1ccc(Cl)cc1)C(=O)c1cccnc1O2	110% (inactive)
CCOC(=O)N1CCN(C(=O)CNC(=O)Cc2ccc(Cl)cc2)CC1	106% (inactive)
CC1CC(C)CN(CCCNC(=O)c2csc3c2CCCCC3)C1 (stereo unspecified)	103% (inactive)
COCCNC(=O)C(c1ccc(C)cc1)N(C(=O)CCC(=O)Nc1ccccn1)c1cccc(C)c1 (stereo unspecified)	107% (inactive)
CCOc1ccc2nc(N(CCCN(C)C)C(=O)c3ccc(C(=O)c4ccccc4)cc3)sc2c1	104% (inactive)
Cn1c(=O)n(C)c(=O)n(CC(=O)N2CCCCC2)c1=O	95.9% (inactive)
Cc1ccc(C(=O)N/C(=C/C=C/c2ccccc2)C(=O)NCc2ccco2)cc1	95.7% (inactive)
CCN(CCn1cccn1)C(=O)CC1C(=O)NCCN1Cc1cccc(OC)c1OC (stereo unspecified)	100% (inactive)
CCC(CO)Oc1cc(NC(=O)c2ccc(Cl)cc2)c2ncn(C(C)C)c2c1 (stereo unspecified)	102% (inactive)
Cc1nn(Cc2ccccc2)c(C)c1NS(=O)(=O)c1ccccc1	111% (inactive)
CC1CCC(NS(=O)(=O)c2ccc3c(c2)n(C)c(=O)c(=O)n3C)CC1 (stereo unspecified)	102% (inactive)
COCCN1C2=C(COC(C)(C)C2)C(=S)NC1c1ccccc1 (stereo unspecified)	234% (active)
Cc1ccc(N2C(=O)C3N=NN(CC(=O)N4N=C(c5cccc6ccccc56)CC4c4ccccc4)C3C2=O)cc1 (stereo unspecified)	102% (inactive)
